An excerpt weighted towards active compounds, which were near 8% of everything screened.
ELG1 repair inh = ELG1-dependent DNA repair inhibition; HEK293T ELG1-luciferase reporter, luminescence, 16 h; DNA damage induced by 5-fluorouridine; Potency, µM (series often up to 46.1 µM), without a hit: top-dose activity change, negative = inhibition, most hits filed as inhibitors; 2.3% of 330,000 active; AID 504467; also: potency is read from the fitted curve at half-maximal effect; nearly all actives have a fitted effect of over 55% in size
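Luminescence from the luciferase reporter, measured 30 min after ONE-Glo reagent at room temperature, was the read-out. Beforehand, 2,000 cells per well were exposed for 16 hr at 37 °C to 5-fluorouridine together with compound or vehicle.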
VP16 counter = Gal4-VP16 reporter inhibition counter-screen; Drosophila S2 Gal4-VP16 UAS-luciferase, luminescence, 20 h; Potency, µM (doses to about 53.6 µM), for inactives: at the top dose activity, negative = inhibition, actives largely listed as inhibitors; 3.5% of 310,000 active;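 also: Gal4-VP16 expression switched on by copper sulfate through the metallothionein promoter; potency is read from the fitted curve at half-maximal effect; nearly all actives have a fitted effect of over 50% in size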
Coupling enz = inhibits coupling enzyme system, counter-screen for aldolase hits | activity change, negative = inhibition, % at 58.2 µM, hits read low | 0.67% of 290,000 active | coupling enzyme system counterscreen, AmpLite Red fluorescence; in the data active = activity change below about -30%
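Fluorescence at 525 nm excitation and 598 nm emission measured inhibition of the coupled detection system without aldolase. Compounds (at 57.5 uM final) were preincubated 10 min at room temperature with coupling enzyme reagent before a 20 min substrate/AmpLite Red step.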
RORgamma inh = blocks mouse ROR gamma transcriptional activity; 5.4% of 310,000 active; Potency, µM (top dose mostly 53.6 µM), without a hit: at the top dose activity change, negative = inhibition, most hits filed as inhibitors; Drosophila S2 Gal4-RORgamma UAS-luciferase reporter, 20 h; AID 2551; P51450; also: potency is read from the fitted curve at half-maximal effect; nearly all actives have a fitted effect of over 60% in size
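Stable Schneider cell line, Gal4 DNA-binding domain fused to ROR gamma, UAS-luciferase. Cmpd 1 hr RT → CuSO4 700 uM final → 20 hr RT → luciferase reagent 10 min → luminescence.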
TSHR antag = antagonists of human thyroid stimulating hormone receptor; P16473; TSHR-expressing cells, TSH-stimulated cAMP HTRF, 2 h; active compounds read low; activity change, negative = inhibition, % at 11.5 µM; 0.2% of 330,000 active; AID 504810;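 active = activity change below a set negative limit, meaning inhibition stronger than a set level, cut at about -70% in these data; inconclusive = activity change between two set negative limits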
Target sequence (P16473 whole entry, looked up): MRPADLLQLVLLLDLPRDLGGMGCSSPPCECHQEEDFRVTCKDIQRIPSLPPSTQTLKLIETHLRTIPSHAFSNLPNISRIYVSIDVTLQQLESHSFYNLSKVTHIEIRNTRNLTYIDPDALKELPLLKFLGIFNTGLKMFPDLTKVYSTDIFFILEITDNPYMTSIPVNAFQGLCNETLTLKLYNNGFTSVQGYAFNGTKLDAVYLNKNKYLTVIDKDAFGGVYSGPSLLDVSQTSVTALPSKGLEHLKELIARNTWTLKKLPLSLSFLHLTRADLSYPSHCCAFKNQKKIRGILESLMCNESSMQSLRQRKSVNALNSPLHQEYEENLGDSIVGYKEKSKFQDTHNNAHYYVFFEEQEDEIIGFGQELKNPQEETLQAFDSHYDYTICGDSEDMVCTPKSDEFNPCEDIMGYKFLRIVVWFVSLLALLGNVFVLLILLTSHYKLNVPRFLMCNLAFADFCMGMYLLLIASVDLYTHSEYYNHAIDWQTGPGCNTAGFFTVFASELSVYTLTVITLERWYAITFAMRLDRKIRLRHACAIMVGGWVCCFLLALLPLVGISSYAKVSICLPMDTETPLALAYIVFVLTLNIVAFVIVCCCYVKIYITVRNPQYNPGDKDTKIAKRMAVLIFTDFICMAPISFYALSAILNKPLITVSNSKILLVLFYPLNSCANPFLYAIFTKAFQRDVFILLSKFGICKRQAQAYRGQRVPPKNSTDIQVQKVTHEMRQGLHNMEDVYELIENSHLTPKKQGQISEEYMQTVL
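Read-out is FRET at 665 nm (cryptate excitation 337 nm) from a cryptate-tagged anti-cAMP antibody, competed by cell cAMP against cAMP-d2. Compounds are tested on freshly harvested TSHR cells challenged with 4nM TSH (EC80) for 2 hours at 37 deg C.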
The depositor's hits bear a star; ? = inconclusive; nt = not tested or not shown; ! = a repeat was not active; [ ] = dose if it differs, or a comment. Unless noted, calls follow the shape of the dose curve; as a rule, active = well fitted curve in the direction sought with a large enough effect; inconclusive = small, poorly fitted or top-dose-only effect, or another doubt; inactive = no such curve, though single readings can be large; an effect the other way counts as inactive or inconclusive. % is scaled to controls: 0 for no effect and ±100 for the full control effect.

SMILES	ELG1 repair inh	VP16 counter	Coupling enz	RORgamma inh	TSHR antag
CCN(CC)S(=O)(=O)c1cccc(NC(=O)CSc2nc3ccccc3[nH]2)c1	23µM*	0%	0	33%	-5
O=C(N/N=C/c1ccc(-c2ccccc2)o1)c1ccccc1O	?	0.63µM*	3	?	-8
CC(=O)c1cccc(NC(=S)NC(=O)c2ccccc2Br)c1	1%	-84%	2	11µM*	-3
Cc1cc(C)cc(NC(=O)c2cccc3c2C(=O)N(C2CCCCC2)C3)c1	?	2%	nt	-14%	-1
COc1cc(NC(=O)c2ccccc2OCc2ccccc2)cc(OC)c1OC	16µM*	0%	-3	-15%	2
O=S(=O)(c1ccc(NC(=S)Nc2ccc(OC(F)F)cc2)cc1)N1CCOCC1	1%	13%	0	-3%	8
COc1cc(/C=N\NC(C)=O)ccc1OC/C=C/c1ccccc1	16µM*	0.45µM*	1	?	-1
Cn1c(NNC(=O)c2ccccc2F)cc(=O)n(C)c1=O	0%	2%	-30*	-22%	3
CCOc1ccc(S(=O)(=O)NCCC(=O)OCC(=O)c2ccc(NC(C)=O)cc2)cc1	7%	nt	nt	nt	-5
Cc1ccc(C2(c3noc(CN(C)Cc4ccccn4)n3)CCCC2)cc1	-12%	-1%	-1	16µM*	-6
CC(=O)N1CCOc2ccc(S(=O)(=O)NCC3CCC(C(=O)NCCC(C)C)CC3)cc21 (stereo not given)	?	-1%	4	41%	1
Cc1[nH]n(-c2ccccc2)c(=O)c1N=Nc1c(O)cc(S(=O)(=O)N(C)C)c2ccccc12	4.1µM*	nt	nt	nt	?
O=C1CSC(=S)N1/N=C/c1ccc(C(F)(F)F)cc1	-5%	-1%	-2	?	-1
COc1cccc(NC(=S)Nc2cc(C)cc(C)n2)c1	?	?	0	1.3µM*	5
C=CCn1c(N2CCN(c3ccc(OC)cc3)CC2)nc2c1c(=O)[nH]c(=O)n2C	?	-12%	-4	?	30
S=C(NCCSCc1ccccc1Cl)Nc1ccccc1	-29%	4µM*	2	2.8µM*	-6
COc1ccc(C2NC(=S)NC3=C2CCCC3=C2SCCS2)cc1 (stereo not given)	?	?	5	10µM*	0
O=C(/C=C/c1c(Cl)cccc1Cl)N1CCOCC1	15%	10%	0	-18%[1.91 µM]	9
O=C1c2ccccc2[C@@H]2C[C@@H](O)[C@H](Nc3cccc(Cl)n3)CCN12	?	nt	nt	nt	-7
CCc1cc(C(=O)NNC(=S)NC2CCCCC2)cs1	?	10µM*	nt	2.2µM*	29
CC(=O)NCCNc1ncnc2ccc(-c3cccc(NS(C)(=O)=O)c3)cc12	nt	-5%	-2	23%	nt
COc1ccc(Cc2nnc(SCC(=O)N(C)CC(=O)Nc3ccc(C)cc3)o2)cc1	?	nt	nt	nt	4
CC[C@H](NC(C)C)[C@H](O)c1ccc(O)c(O)c1	nt	-16%[17 µM]	-36*	-13%[16.9 µM]	nt
CN1/C(=C\C(=S)NC(=O)c2ccc([N+](=O)[O-])cc2)C(C)(C)c2ccccc21	9%	4µM*	1	3.5µM*	-9
CNc1ncnc2c1ncn2[C@@H]1O[C@H](CO)[C@@H](O)[C@@H]1O	nt	12%[17 µM]	2	13%[16.9 µM]	nt
SMILES	ELG1 repair inh	VP16 counter	Coupling enz	RORgamma inh	TSHR antag
CCCc1c(OCCCCc2nn[nH]n2)ccc(C(C)=O)c1O	-1%	13µM*!	13	?	-18
CS(=O)(=O)N1CCC[C@@]2(CCN(C(=O)Nc3ccccc3)C2)C1	nt	-5%	0	-2%	nt
CC/C(=N\NC(=O)c1ccc(-c2ccccc2)cc1)C12CC3CC(CC(C3)C1)C2	13%	?	1	22µM*	-2
COc1ccccc1-c1nn2c(-c3ccccc3Cl)nnc2s1	9%	2%	1	-16%	2
COc1ccc(C2=NOC(Cn3nc(-c4ccccc4)cc3C(=O)NCc3cccs3)C2)cc1 (stereo not given)	12µM*	nt	nt	nt	3
CC1CCCCN1C(=O)c1cc2nc(-c3ccccc3)cc(-c3ccccc3)n2n1 (stereo not given)	16µM*	?	-1	?	-18
COc1ccc(CCNC(=O)c2ccc(CNS(=O)(=O)c3ccc(C(C)(C)C)cc3)cc2)cc1OC	1%	?	0	-5%	6
C=CCNC(=O)CC(=O)N/N=C/c1ccc(F)cc1	6%	4%	-3	-7%	6
COC(=O)c1ccc(C(NC(=O)OCc2ccccc2)/C(=C/[C@@H](C)C(=O)NCc2ccc(OC)c(OC)c2)c2cccnc2)cc1 (stereo not given in full)	nt	-10%	1	3%	nt
Fc1ccc(/C=N/Nc2nc3ccccc3[nH]2)cc1F	?	?	-3	7.9µM*	-5
COc1ccc(/C=C/c2c([N+](=O)[O-])c(=O)n(C)c(=O)n2C)cc1OC	12%	7%	-2	8%	-1
Cc1ccc(S(=O)(=O)N2c3ccccc3-c3c(ssc3=S)C2(C)C)cc1	-9%	?	5	-26%	-4
O=C(Nc1ccnn1C1CCN(Cc2ccccc2F)CC1)C1CCCC1	12%	9%	nt	-1%	7
Cc1ccc(C(=O)NC(C)CCc2ccccc2)cc1S(=O)(=O)N1CCOCC1 (stereo not given)	18µM*	nt	nt	nt	-6
O=C(NNC(=O)c1ccc(Br)cc1)c1ccncc1	?	-21%	-10	3%	-1
O=C(c1ccco1)N1CCN(Cc2csc(-c3ccccc3Cl)n2)CC1	?	-19%	nt	16%	-50
CCc1cc2c(=O)c(-c3nc4ccccc4[nH]3)coc2c(CN2CCCCC2C)c1O (stereo not given)	21µM*	2%	-1	-24%	-14
CCOC(=O)C(NC(=O)NC1CCCCC1)(c1ccccc1)C(F)(F)F (stereo not given)	7%	8%	3	?	12
Cc1ccc(S(=O)(=O)N2CCOCC2)cc1N/N=C(\C#N)c1nc2ccccc2[nH]1	8.2µM*	12%	-11	?	-50
CCOC(=O)C1=C(COC(=O)c2ncc(Cl)c(Cl)c2Cl)NC(=O)NC1C (stereo not given)	14%	nt	nt	nt	-9
CN(CC(=O)Nc1ccc(F)c(F)c1F)C(=O)c1ccc(-n2cncn2)c([N+](=O)[O-])c1	-5%	nt	nt	nt	9
C=CCN(CC=C)Cc1c(O)ccc2c(=O)c(-c3ccccc3)coc12	-18%	2%	-2	-15%	-4
COc1cc(O)cc(/C=C/c2ccccc2)c1	nt	?	0	24%	nt
COCC(C)NC(=O)C1c2ccccc2Oc2ccccc21 (stereo not given)	-7%	-14%	-4	-8%	-120*
CN(CCC#N)C(=S)NC(=O)c1ccc(S(=O)(=O)N2CCOCC2)cc1	7%	?	-2	5µM*	-5
CCn1c(SCC(N)=O)nc2sc3c(c2c1=O)CCCC3	6%	?	1	11µM*	-4
CC(=O)Nc1ccc(/C=N/NC(N)=S)cc1	nt	-8%	1	-7%	nt
O=C(NC(=S)Nc1cccc2[nH]ncc12)c1ccccc1	-3%	-7%	-2	-9%	-1
NC(=O)C1CCCN1S(=O)(=O)c1ccc2ccccc2c1 (stereo not given)	16%	-1%	nt	-6%	1

Assay outcomes from PubChem.
